Among the data in PubChem BioAssay are composite z-score, composite Z-score and z-score values, retold here.

Active and inactive are the calls of the source.

The target in one test is Albumin (Bos taurus) (UniProt P02769). As to the kind of experiment: compounds binding labelled BSA control protein – biochemical, small-molecule microarray, Alexa647 label, 635/667 nm fluorescence, artefact control for SMM control protein annotation, profiling panel (AID 1118).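 Also: score merges 667 nm emission intensity and signal-to-noise per printed compound spot.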 Conditions: BSA-A647 binding, fluorescence 635 nm, higher = more signal.
Albumin (Bos taurus), sequence (P02769 whole entry, looked up): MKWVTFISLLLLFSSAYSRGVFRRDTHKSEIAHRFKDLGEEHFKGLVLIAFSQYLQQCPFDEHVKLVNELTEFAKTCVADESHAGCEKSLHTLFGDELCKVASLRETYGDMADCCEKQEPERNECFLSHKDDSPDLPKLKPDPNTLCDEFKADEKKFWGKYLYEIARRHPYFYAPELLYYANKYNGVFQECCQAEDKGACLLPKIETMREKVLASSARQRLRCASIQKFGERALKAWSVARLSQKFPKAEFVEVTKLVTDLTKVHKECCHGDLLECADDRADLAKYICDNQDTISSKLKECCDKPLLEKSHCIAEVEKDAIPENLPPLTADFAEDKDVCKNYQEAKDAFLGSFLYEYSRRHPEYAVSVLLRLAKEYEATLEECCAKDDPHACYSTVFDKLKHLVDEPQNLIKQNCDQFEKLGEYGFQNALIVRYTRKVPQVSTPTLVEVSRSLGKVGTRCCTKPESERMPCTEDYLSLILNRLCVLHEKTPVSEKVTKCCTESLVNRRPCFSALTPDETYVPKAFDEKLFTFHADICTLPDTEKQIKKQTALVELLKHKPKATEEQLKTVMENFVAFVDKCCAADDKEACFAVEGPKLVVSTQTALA
The nature of test [1]: probe aXIP binding to arrayed compounds – biochemical, NeuroSMM set, 635/667 nm fluorescence, primary screen (AID 1119).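 Also: probe is the protein aXip251-270 applied at 1 µg/mL to compound-printed slides; binding of probe to printed compounds measured as 667 nm fluorescence plus signal to noise.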 The note with it: small-molecule microarray, higher = more signal, called active from +8 up or from −8 down.
Test [2] is described as follows: probe aNOTCH3 binding on compound microarray – biochemical, small-molecule microarray, 635/667 nm fluorescence, primary screen (AID 1120).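 Also: probe is a biotin-tagged antibody raised against NOTCH3 rather than NOTCH3 protein; score merges spot fluorescence near 667 nm with spot signal to noise.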 The note with it: higher = more signal.
The nature of test [3]: probe aNOTCH2 binding on compound microarray – biochemical, small-molecule microarray, 635/667 nm fluorescence, primary screen (AID 1121).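 Also: score merges feature fluorescence read at 667 nm with its signal to noise.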 The note with it: higher = more signal.
Test [4] has as its target Carbonic anhydrase 2 (Homo sapiens) (UniProt P00918). Briefly: compounds binding carbonic anhydrase 2 – biochemical, small-molecule microarray, Alexa647-labelled CAII, profiling panel (AID 1122). The note with it: CAII-A647 binding fluorescence, higher = more signal.
Test [5] can be described thus: COS7 lysate on small-molecule microarray, probe aHis, 635 nm (AID 1123).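 Also: z-score combines 667nm fluorescence intensity with signal-to-noise per printed compound spot.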 The note with it: COS7 cell lysate, fluorescence, higher = more signal.
Test [6] in a line: probe aLAP1 signal on lysate-treated microarray – cell lysate, small-molecule microarray, COS7 lysate, primary screen (AID 1124).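 Also: lysate comes from COS7 cells expressing LAP1 and is applied at 0.3 µg/mL; score merges spot fluorescence near 667 nm with signal-to-noise over triplicate slides.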 The note with it: probe aLAP1, fluorescence, higher = more signal.
Another test relates to Sam68 (KHDRBS1). As to the kind of experiment: compounds binding KHDRBS1 protein – biochemical, small-molecule microarray, 635 nm fluorescence, primary screen (AID 1125).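 Also: score merges 667 nm channel intensity with signal to noise over triplicate slides.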 Conditions: higher = more signal.
In test [7] the test system is Chordin-like protein 2 (CHRDL2). As to the kind of experiment: compounds binding chordin-like 2 – biochemical, small-molecule microarray, 635 nm fluorescence, primary screen (AID 1126).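 Also: printed compound slides probed with Chrdl2 protein at 4 µg/mL for 1 h at 4 C; score merges 667 nm emission intensity with signal to noise over three replicate slides.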 Conditions: fluorescence 635 nm, higher = more signal.
Test [8] concerns the target Concanavalin-A (Canavalia ensiformis) (UniProt P02866). Briefly: compounds binding concanavalin A lectin – biochemical, small-molecule microarray, Alexa647 label, 635 nm, artefact control for SMM control protein annotation, primary screen (AID 1127).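 Also: z combines 667 nm emission intensity with signal-to-noise across three replicate slides.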 Conditions: ConA-A647 binding fluorescence, higher = more signal.
Test [9] is described as follows: compounds binding Alexa647 anti-His antibody – biochemical, small-molecule microarray, 635 nm fluorescence, artefact control for SMM control protein annotation, primary screen (AID 1128).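 Also: score merges feature fluorescence with signal-to-noise for each printed compound spot.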 The note with it: higher = more signal.
Test [10] relates to Human papillomavirus type 1a E7 protein (residues 1-88). As to the kind of experiment: HPV1a E7 small-molecule binders, primary screen, biochemical, small-molecule microarray, residues 1-88, 635 nm (AID 1129). Conditions: small-molecule microarray binding, fluorescence 635 nm; higher = more signal.
Test [11] has as its target Focal adhesion kinase 1 (Homo sapiens) (UniProt Q05397). As to the kind of experiment: PTK2 protein binding on printed compound slides – biochemical, small-molecule microarray, 635/667 nm fluorescence, BSA, DTT, primary screen (AID 1130).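 Also: composite of spot emission at 667 nm and signal to noise over triplicate slides.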 Conditions: 635 nm fluorescence, higher = more signal.
Test [12] concerns Fibrinogen (Alexa647-labelled). As to the kind of experiment: Alexa647-fibrinogen binding to printed small molecules – biochemical, small-molecule microarray, 635/667 nm fluorescence, artefact control for SMM control-protein annotation, profiling panel (AID 1131).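 Also: z-score merges 667 nm fluorescence with per-spot signal-to-noise over triplicate slides.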 Conditions: fibrinogen-A647 binding fluorescence, higher = more signal.
The target in test [13] is Follistatin (Homo sapiens) (UniProt P19883). As to the kind of experiment: FST protein binding to printed compounds – biochemical, small-molecule microarray, 635/667 nm fluorescence, primary screen (AID 1132). Conditions: 635 nm fluorescence, higher = more signal.
Follistatin (Homo sapiens), sequence (P19883 whole entry, looked up): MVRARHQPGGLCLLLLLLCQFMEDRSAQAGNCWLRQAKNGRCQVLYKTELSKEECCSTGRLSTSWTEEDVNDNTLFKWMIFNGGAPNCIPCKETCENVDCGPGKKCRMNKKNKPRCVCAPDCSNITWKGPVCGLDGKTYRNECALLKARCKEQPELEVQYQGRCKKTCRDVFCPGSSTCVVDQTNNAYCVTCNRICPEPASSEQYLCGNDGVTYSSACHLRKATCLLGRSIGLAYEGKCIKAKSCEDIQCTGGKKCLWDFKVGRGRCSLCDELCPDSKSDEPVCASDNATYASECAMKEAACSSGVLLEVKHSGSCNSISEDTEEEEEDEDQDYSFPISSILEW
Test [14] concerns the target Fibroblast growth factor 2 (Homo sapiens) (UniProt P09038). Briefly: basic fibroblast growth factor binding to printed compounds – biochemical, small-molecule microarray, 635/667 nm fluorescence, primary screen (AID 1133). The note with it: FGF2, fluorescence 635/667, higher = more signal.
The nature of test [15]: JC-1 mitochondrial potential readout, lung cancer cells – cell-based, A549, JC-1 fluorescence, basal, 24 h, 100 nL, profiling panel (AID 1138).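 Also: A549 lung adenocarcinoma cells under basal conditions with no added stimulus; test concentration not given here.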 The note with it: higher = more signal.
In the next test the test system is Lefty1. Briefly: Lefty1 protein binding to printed compounds – biochemical, small-molecule microarray, 635/667 nm fluorescence, primary screen (AID 1139). The note with it: fluorescence 635/667, higher = more signal.
Test [16] concerns wheat germ agglutinin (Triticum aestivum), Alexa647-labelled. As to the kind of experiment: Alexa647-WGA lectin binding to printed small molecules – biochemical, small-molecule microarray, 635/667 nm fluorescence, artefact control for SMM control-protein annotation, profiling panel (AID 1140).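 Also: score merges 667 nm feature emission with signal to noise over triplicate slides.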 Conditions: WGA-A647 binding, 635 nm fluorescence, higher = more signal.
The target in test [17] is Luciferin 4-monooxygenase (Photinus pyralis) (UniProt P08659). As to the kind of experiment: inhibition of purified Photinus pyralis luciferase – biochemical, luminescence, purified enzyme, 2006 set, primary screen (AID 1141).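 Also: cell-free assay with purified firefly luciferase at 100 ng per well in PBS; test concentration not given here.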 Conditions: purified firefly luciferase, SteadyGlo luminescence, 30 min; higher = more signal, called active from +8 up or from −8 down.
Luciferin 4-monooxygenase (Photinus pyralis), sequence (P08659 whole entry, looked up): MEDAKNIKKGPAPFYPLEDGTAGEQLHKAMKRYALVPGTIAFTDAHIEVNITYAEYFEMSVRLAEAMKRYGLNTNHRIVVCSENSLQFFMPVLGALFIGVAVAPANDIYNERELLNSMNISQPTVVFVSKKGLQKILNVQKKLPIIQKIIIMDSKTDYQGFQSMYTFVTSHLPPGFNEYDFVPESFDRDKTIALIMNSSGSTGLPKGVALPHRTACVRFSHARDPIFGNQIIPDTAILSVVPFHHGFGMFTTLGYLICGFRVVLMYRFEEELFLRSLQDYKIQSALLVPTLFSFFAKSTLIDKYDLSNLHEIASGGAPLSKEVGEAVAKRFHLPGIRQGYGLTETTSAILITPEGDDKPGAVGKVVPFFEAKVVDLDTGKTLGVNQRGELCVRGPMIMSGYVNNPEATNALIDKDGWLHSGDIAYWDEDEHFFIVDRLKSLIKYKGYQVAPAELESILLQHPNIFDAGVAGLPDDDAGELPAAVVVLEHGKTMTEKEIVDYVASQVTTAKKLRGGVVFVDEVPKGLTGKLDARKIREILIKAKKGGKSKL

Concanavalin-A (Canavalia ensiformis), sequence (P02866 whole entry, looked up): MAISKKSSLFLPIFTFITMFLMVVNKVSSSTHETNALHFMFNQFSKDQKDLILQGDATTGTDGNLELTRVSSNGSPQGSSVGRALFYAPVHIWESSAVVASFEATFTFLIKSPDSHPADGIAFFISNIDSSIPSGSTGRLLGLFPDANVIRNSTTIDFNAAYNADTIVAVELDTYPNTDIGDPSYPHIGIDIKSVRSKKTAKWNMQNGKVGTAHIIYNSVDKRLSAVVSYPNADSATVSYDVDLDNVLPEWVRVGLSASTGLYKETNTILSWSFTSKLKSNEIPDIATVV
Focal adhesion kinase 1 (Homo sapiens), sequence (Q05397 whole entry, looked up): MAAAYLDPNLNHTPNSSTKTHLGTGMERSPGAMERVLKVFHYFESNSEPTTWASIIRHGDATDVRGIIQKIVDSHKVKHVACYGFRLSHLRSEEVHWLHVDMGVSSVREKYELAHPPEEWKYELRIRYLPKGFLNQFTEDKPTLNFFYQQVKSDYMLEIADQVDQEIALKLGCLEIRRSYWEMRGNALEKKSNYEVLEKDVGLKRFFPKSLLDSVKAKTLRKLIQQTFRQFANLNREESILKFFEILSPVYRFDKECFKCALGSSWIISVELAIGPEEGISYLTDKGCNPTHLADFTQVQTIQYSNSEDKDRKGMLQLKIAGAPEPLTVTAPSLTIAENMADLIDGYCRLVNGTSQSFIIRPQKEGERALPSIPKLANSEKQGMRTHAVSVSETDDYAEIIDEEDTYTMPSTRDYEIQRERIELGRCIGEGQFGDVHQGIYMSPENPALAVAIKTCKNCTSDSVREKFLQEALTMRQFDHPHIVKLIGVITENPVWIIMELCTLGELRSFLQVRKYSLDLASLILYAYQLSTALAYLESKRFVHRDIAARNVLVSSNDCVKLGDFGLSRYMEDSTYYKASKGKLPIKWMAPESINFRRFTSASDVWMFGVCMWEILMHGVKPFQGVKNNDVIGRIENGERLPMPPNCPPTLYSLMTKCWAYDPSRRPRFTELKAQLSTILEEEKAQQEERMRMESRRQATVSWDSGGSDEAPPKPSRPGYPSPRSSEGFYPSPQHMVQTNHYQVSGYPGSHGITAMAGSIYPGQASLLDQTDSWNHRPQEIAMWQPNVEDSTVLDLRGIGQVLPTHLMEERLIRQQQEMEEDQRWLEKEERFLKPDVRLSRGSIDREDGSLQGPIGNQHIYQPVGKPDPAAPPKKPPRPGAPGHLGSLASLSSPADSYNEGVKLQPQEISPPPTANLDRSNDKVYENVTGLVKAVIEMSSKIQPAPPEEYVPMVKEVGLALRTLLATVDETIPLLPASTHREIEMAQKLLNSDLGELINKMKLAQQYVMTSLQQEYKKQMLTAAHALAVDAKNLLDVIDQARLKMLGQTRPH
Fibroblast growth factor 2 (Homo sapiens), sequence (P09038 whole entry, looked up): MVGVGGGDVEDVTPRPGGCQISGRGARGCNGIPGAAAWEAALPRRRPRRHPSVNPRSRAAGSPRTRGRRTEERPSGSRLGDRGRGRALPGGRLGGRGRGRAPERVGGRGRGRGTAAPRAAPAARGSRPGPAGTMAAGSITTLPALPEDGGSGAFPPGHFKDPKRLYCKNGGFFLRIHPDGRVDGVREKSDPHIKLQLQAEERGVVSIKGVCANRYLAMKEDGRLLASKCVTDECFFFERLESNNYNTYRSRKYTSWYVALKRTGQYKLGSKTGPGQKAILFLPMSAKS

As to `CC(C)NC(=O)[C@@H]1c2ccccc2C(=O)N(C2Cc3ccccc3C2)[C@H]1c1ccc(CO)cc1`, the composite z-score was 0.416 with Albumin (Bos taurus); -0.145 in test [2]; -0.117 in test [3]; 0.492 in test [4]; 1.62 in test [5]; 0.781 in test [6]. The composite z-score with Sam68 (KHDRBS1) is 0.983; in test [7], -0.321; in [8] it was 0.771; in test [9], 1.51; in [10] it was 1.04; in [11] it was 0.0815. Moreover, the composite z-score in test [12] was 0.445; in [13], 0.351; in test [14], 0.162; with Lefty1, -0.0727; in test [16] it was 0.664. Further, the composite Z-score in test [1] is 0.392 (inactive). Moreover, the z-score is 2.54 in test [15] and 0.668 (inactive) in test [17].

Take `COCCOC(=O)N1C(=O)[C@@]2(c3cc(C#CCCO)ccc31)[C@H](C(=O)N1CCCCCCC1)[C@H]1C(=O)O[C@H](c3ccccc3)[C@H](c3ccccc3)N1[C@@H]2c1ccc(OCCO)cc1`: the composite z-score with Albumin (Bos taurus) amounted to 0.796; in test [2], 1.33; in test [3] it was 0.833; in test [4], 0.549; in test [5] it was 2.75; in test [6], 0.906. In addition, the composite z-score was found to be 1.3 with Sam68 (KHDRBS1); 1.26 in test [7]; 1.16 in [8]; 1.19 in test [9]; 1.2 in test [10]; 0.959 in [11]. Moreover, the composite z-score is 0.769 in test [12]; 1.4 in test [13]; 1.51 in test [14]; 1.6 in the test on Lefty1; 1.35 in test [16]. Moreover, the composite Z-score in [1] is 1.91 (inactive). The results for the z-score in test [15] and in test [17] were -0.821 and 0.242 (inactive), respectively.

With `[N-]=[N+]=Nc1ccccc1[C@@H]1OC(c2ccc(OCCCO)cc2)=N[C@]1(CCS(=O)(=O)c1ccccc1)C(N)=O`, the composite z-score stood at 0.935 with Albumin (Bos taurus); 0.308 in test [2]; 0.125 in test [3]; 0.438 in test [4]; 2.02 in test [5]; 1.66 in test [6]. For the same molecule, the composite z-score is 1.29 in the test on Sam68 (KHDRBS1); -0.227 in test [7]; 1.16 in test [8]; 0.712 in test [9]; 1.23 in test [10]; 0.203 in [11]. The composite z-score is 1.02 in test [12]; 1.28 in test [13]; 0.423 in test [14]; -0.411 in the test with Lefty1; 0.881 in [16]. For the same molecule, the composite Z-score in test [1] was 0.185 (inactive). Further, the z-score in test [15] was -0.995; in test [17] it was -13.5 (active).

Take `CC1CC/C=C\[C@H]2OC34C=CCN(C(C)(C)C)C(=O)[C@H]3N(CCO)C(=O)[C@@H]4C2C(=O)O1` (stereo not given in full): the composite z-score in the test with Albumin (Bos taurus) was 0.922; in test [2], -0.341; in test [3], -0.148; in test [4] it was 0.917; in test [5] it was 1.08; in [6], 1.41. For the same molecule, the composite z-score is -0.719 with Sam68 (KHDRBS1); -1.31 in test [7]; -2.33 in test [8]; -0.931 in test [9]; -0.585 in [10]; -0.0131 in test [11]. Besides, the composite z-score in test [12] is -0.671; in test [13] it was -0.352; in test [14], -0.845; with Lefty1, -0.991; in [16], 0.119. In addition, the composite Z-score in [1] was 0.108 (inactive). The z-score in test [15] is -0.315; in test [17], 0.864 (inactive).

With `COc1ccc(CCNC(=O)[C@@]2(Sc3ccc(C)cc3)CC(=O)N(C3Cc4ccccc4C3)[C@@H]2c2ccc(CO)cc2I)cc1`, the composite z-score is -0.101 with Albumin (Bos taurus); 0.0425 in test [2]; -0.192 in test [3]; 0.729 in test [4]; 1.17 in [5]; -0.286 in test [6]. The composite z-score in the test with Sam68 (KHDRBS1) is 0.608; in test [7], -0.235; in [8], -1.26; in test [9], 1.13; in test [10], 0.255; in test [11] it was 0.235. Moreover, the composite z-score in [12] was -0.716; in test [13] it was -0.816; in test [14], -0.944; in the test on Lefty1, -1.04; in test [16], -0.176. For the same molecule, the composite Z-score in [1] is -0.235 (inactive). Besides, the z-score in test [15] is 1.43; in test [17] it was -0.704 (inactive).

As to `C=C(COC)/C(=C/C[C@H](OC(C)=O)c1ccc(CO)o1)c1cc(C(=O)OC)ccc1OC`, the composite z-score in the test with Albumin (Bos taurus) was 0.424; in test [2] it was -0.103; in test [3], -0.155; in test [4], 0.654; in test [5] it was 0.107; in test [6] it was 0.022. The composite z-score is 0.322 with Sam68 (KHDRBS1); 0.0151 in test [7]; -0.714 in test [8]; 0.795 in [9]; 0.516 in [10]; 0.0348 in test [11]. The composite z-score was 0.255 in test [12]; 0.435 in [13]; -0.1 in [14]; 0.57 in the test with Lefty1; -0.199 in test [16]. Also, in test [1], the composite Z-score was 0.482 (inactive). For the same molecule, the z-score was -0.91 in [15] and -0.769 (inactive) in test [17].
